Reference: publication PMC4336329 (PLoS ONE, 2015)
In all, about 310,000 compounds went through this assay and about 14,000 (4.5%) showed an effect of 50% or more. The effect is printed as a negative number. The sample as a whole holds a higher share of strong results than the screen did.

What follows are compounds tested against human ether-à-go-go-related gene (hERG) potassium channel (human, UniProt Q12809) (assay: primary screen, population patch clamp on CHO cells stably expressing hERG; higher = less effect of the substance).
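Further: peak tail current of the secondary pulse compared with the same well before compound.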

Chain of human ether-à-go-go-related gene (hERG) potassium channel (Q12809 whole entry, looked up): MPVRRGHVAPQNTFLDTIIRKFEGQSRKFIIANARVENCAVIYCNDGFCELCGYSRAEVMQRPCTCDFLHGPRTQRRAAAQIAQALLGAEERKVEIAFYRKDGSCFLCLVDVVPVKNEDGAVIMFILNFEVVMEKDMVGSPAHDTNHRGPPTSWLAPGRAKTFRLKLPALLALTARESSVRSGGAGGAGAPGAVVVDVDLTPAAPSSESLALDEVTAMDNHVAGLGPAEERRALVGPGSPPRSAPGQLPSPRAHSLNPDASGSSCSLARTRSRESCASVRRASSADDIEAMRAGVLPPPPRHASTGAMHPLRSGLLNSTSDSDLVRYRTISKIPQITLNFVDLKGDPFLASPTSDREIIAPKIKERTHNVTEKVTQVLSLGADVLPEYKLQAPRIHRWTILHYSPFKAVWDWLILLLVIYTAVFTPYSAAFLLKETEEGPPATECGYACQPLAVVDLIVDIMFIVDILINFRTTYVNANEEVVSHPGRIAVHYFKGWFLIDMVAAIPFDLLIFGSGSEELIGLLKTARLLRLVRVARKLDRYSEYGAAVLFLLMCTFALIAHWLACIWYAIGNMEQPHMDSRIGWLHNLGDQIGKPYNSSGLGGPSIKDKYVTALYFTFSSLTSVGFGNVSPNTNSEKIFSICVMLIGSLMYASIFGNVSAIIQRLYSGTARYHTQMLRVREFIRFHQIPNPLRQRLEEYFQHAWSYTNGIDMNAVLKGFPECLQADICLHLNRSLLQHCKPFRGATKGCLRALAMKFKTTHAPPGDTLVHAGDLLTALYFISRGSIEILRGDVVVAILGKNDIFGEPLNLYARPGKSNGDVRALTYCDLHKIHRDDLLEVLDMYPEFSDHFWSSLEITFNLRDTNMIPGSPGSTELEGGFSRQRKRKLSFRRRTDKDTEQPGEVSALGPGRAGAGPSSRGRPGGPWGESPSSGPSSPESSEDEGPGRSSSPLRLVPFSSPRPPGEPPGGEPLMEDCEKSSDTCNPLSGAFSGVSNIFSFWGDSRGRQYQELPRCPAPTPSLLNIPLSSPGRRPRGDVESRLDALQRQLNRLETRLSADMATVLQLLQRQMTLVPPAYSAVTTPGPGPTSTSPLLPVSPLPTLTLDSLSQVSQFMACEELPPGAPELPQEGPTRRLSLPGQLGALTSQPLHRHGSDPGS

Row | SMILES | hERG current change (%, negative = inhibition) at 10uM
1 | COc1cccc(NC(=O)N2CCOCC2)c1 | -14.8%
2 | COc1ccccc1N1CCN(C2CCCN(C(=O)c3oc(C)cc3C)C2)CC1 (stereo not shown) | -47.9%
3 | CCc1ccccc1NC(=O)CC1SCCNC1=O (stereo not shown) | 26.3%
4 | Cc1ccc(NC(=O)CCc2nnc3ccc(NCc4ccco4)nn23)cc1F | -70.9%
5 | COC(=O)C1=C(C)N(CCC2=CCCCC2)C(=O)C1 | 1.46%
6 | O=C(Cc1cccc2ccccc12)NNC(=O)c1cccs1 | 15.7%
7 | CCOC(=O)c1c(NC(=O)C2C3CCC(O3)C2C(=O)O)sc2c1CCC(CC)C2 (stereo not shown) | -21.1%
8 | Cc1ccsc1C(=O)C1CCCN(Cc2ccn[nH]2)C1 (stereo not shown) | 6.96%
9 | C/C(=N\Nc1ccc(C)c(Cl)c1)c1ccncc1 | 24.8%
10 | Cc1c(C(=O)NNC(=O)c2ccccc2O)oc2ccc(Br)cc12 | 8.46%
11 | COC(=O)Cn1c(=NC(=O)c2nc3ccccc3s2)sc2cc(S(C)(=O)=O)ccc21 | -65.2%
12 | CC(C)CCCN1CCN=C1N(C)C | 8.91%
13 | Cc1cc(C)cc(N=C2NC(=O)/C(=C/c3cccs3)S2)c1 | 14.7%
14 | CC1=NN(C(=O)c2ccc(Cn3ccc([N+](=O)[O-])n3)cc2)C(O)(C(F)(F)F)C1 (stereo not shown) | -8.73%
15 | O=C(NCc1cccs1)c1cc(S(=O)(=O)N2CCOCC2)c(Cl)cc1Cl | -81.6%
16 | Cc1cccc(Cn2c(CN3CCN(Cc4ccccc4)CC3)nc3c2c(=O)[nH]c(=O)n3C)c1 | -64.9%
17 | COc1cccc(OC)c1C(=O)NC(=S)N1CCOCC1 | 17.2%
18 | Cc1c(CCO)c(=O)[nH]n1C(=O)c1c(F)cccc1F | -1.76%
19 | CC(=O)N(CN1C(=O)C2CC=CCC2C1=O)c1cccc(Cl)c1 (stereo not shown) | -5.31%
20 | CC(=O)Nc1ccc(NC(=O)CSc2nnc(-c3cccs3)n2N)cc1 | 1.15%
21 | O=c1[nH]c2cc3c(cc2cc1C(c1nnnn1Cc1ccccc1)N1CCN2CCCC2C1)OCCO3 (stereo not shown) | -0.778%
22 | COc1ccc(C(=O)NCC(=O)N2CCc3ccccc3C2)cc1 | -2.27%
23 | C=CCc1cccc(/C=N/NC(=O)CNc2ccccc2)c1O | -2.16%
24 | CCc1ccc(S(=O)(=O)Nc2c(NC3CCCCC3)c3ccccc3oc2=O)cc1 | -3.7%
25 | CCc1cccc(C)c1NC(=S)N(CCCN1CCN(C)CC1)Cc1cccs1 | -30.9%
26 | O=C(OCc1ccccc1Cl)c1cc([N+](=O)[O-])ccc1N1CCOCC1 | -23.1%
27 | C/C(=N\NC(=O)C(NC(=O)c1ccccc1)C(C)C)c1ccccc1 (stereo not shown) | 21.2%
28 | O=C(N/C=N/O)C(c1ccccc1)c1ncc(C(F)(F)F)cc1Cl (stereo not shown) | 3.35%

Row | SMILES | hERG current change (%, negative = inhibition) at 10uM
29 | COc1ccc(CNC(=O)C(C)Sc2nc3ccccc3c(=O)n2CCCN2CCOCC2)cc1 (stereo not shown) | -84.9%
30 | CC(=O)Nc1ccc(CN2CCN(CCC(C)C)C(CCO)C2)cc1 (stereo not shown) | 19.7%
31 | Cc1ccc(NC(=O)CCN2CCN(C)CC2)cc1.Cl | 10.6%
32 | Cc1noc(/C=C/N(C)C)c1S(=O)(=O)N1CCCC(C(=O)NC2CCCCC2C)C1 (stereo not shown) | -25.5%
33 | O=C(NCc1ccco1)c1c2c(nc3ccccc13)CCC2 | -24.8%
34 | CCC1Oc2ccccc2N(CC(=O)NCCCN2CCCC2)C1=O (stereo not shown) | 15.9%
35 | Cc1cc(N2CCCC2)nc2ccc(NC(=S)NCCCN3CCC(C)CC3)cc12 | -29.6%
36 | O=C(Nc1cccc2ccccc12)c1cccc([N+](=O)[O-])c1 | 11.6%
37 | COc1ccccc1C(=O)NNC1=C(C(=O)C(F)(F)F)CCC1 | -2.03%
38 | CCN(CC)c1nc(-c2ccccc2)nc2ccccc12.Cl | -32.5%
39 | COCCNC(=O)c1cc(Sc2nnc(C)s2)nc2ccccc12 | -18.2%
40 | O=C(CC1C(=O)NCCN1Cc1cccc(F)c1F)NC1CCCCCC1 (stereo not shown) | -10.6%
41 | C=CCN1C2CCCC1CC(NC(=O)Nc1cccc(C(C)=O)c1)C2 (stereo not shown) | 5.52%
42 | Cl.O=C(Nc1ccccc1)OCC(CN1CCCCC1)OC(=O)Nc1ccccc1 (stereo not shown) | -60.1%
43 | CCc1cc(C(=O)NNC(=S)Nc2cccc(C)c2)cs1 | 3.09%
44 | O=C(CSc1nc(-c2ccc(F)cc2)cs1)N1CCN(C(=O)c2ccco2)CC1 | -57%
45 | CCN(CC(=O)Nc1c(F)cccc1F)C(=O)CCCNC(=O)c1ccc(Cl)cc1 | -7.06%
46 | Cc1cc(C)nc(-n2nc(C)c(Sc3ccc(F)cc3)c2N)n1 | -61.7%
47 | O=C1CC(c2ccccc2)CC(O)=C1C=NCCc1ccccc1 (stereo not shown) | 6.57%
48 | O=C(Cn1cnc2scc(-c3cccc([N+](=O)[O-])c3)c2c1=O)NCc1ccco1 | -54%
49 | CCOc1ccc(N2CC(C(=O)N3CCc4ccccc43)CC2=O)cc1 (stereo not shown) | -47.6%
50 | COc1cccc(NC(=O)CCC(=O)Nc2ccc3nc(N4CCOCC4)cc(C)c3c2)c1 | 23.4%
51 | CCC(=O)N1CCN(c2ccc(NC(=O)c3ccc(Br)o3)cc2)CC1 | -26.9%
52 | O=C(NC1CCCCC1)c1ccc2c(=O)n(CC3CCCO3)c(=O)[nH]c2c1 (stereo not shown) | 5.86%
53 | COc1ccc(C2Nc3ccccc3C(=O)N2Cc2ccccc2)cc1COc1ccccn1 (stereo not shown) | -49.4%
54 | COCCCNC(=O)c1ccc(CS(=O)(=O)c2ccccc2C)o1 | 7.74%
55 | CCOCCCNC(=O)c1cc(Sc2ccc(C)cc2)nc2ccccc12 | -19.3%
